Screens deposited in PubChem BioAssay by The Scripps Research Institute Molecular Screening Center.
ASK1 primary: inhibitors of human ASK1 kinase; Q99683; AlphaScreen MKK6 phosphorylation by ASK1, luminescence; inhibition, % at 7.44 µM; 0.99% of 22,000 active; in the data active = inhibition above about 35%
ULK1 primary: blocks human autophagy kinase ULK1. AlphaScreen Atg13 phosphorylation by ULK1, luminescence. inhibition, % at 5.96 µM. 1.9% of 30,000 active. AID 1259251; in the data active = inhibition above about 43%
A number is an active result. Sampled rows, rich in hits. Any-hit rate of the full collection: about 2.5%.

Results for Cc1ncn(-c2ccc(Nc3ncc4cccc(-c5ccncc5)c4n3)cc2)n1 ?
ASK1 primary: inactive; ULK1 primary: inactive

How did O=C1CCCN1CCCNc1ccnc(NCc2cccnc2)n1 do in these assays?
ASK1 primary: inactive; ULK1 primary: inactive

Results for COc1ccc(C(=O)c2oc3ccc(NC(C)=O)cc3c2C)cc1 ?
ULK1 primary: 57.5

How did c1cc(Nc2ccc(N3CCOCC3)cc2)nc(-c2ccc(N3CCOCC3)nc2)n1 do in these assays?
ASK1 primary: inactive; ULK1 primary: 60

What do the screens show for `FC(F)(F)c1cccc(CNc2ccnc(Nc3ncccn3)n2)c1`?
ASK1 primary: inactive; ULK1 primary: inactive

Results for COc1ccc(-c2cc(NCCOc3ccccc3)nc(N)n2)cn1 ?
ASK1 primary: inactive; ULK1 primary: inactive

How did COc1cc(Nc2cc(C)nc(Nc3ccc(N4CCOCC4)cc3)n2)cc(OC)c1OC do in these assays?
ASK1 primary: inactive; ULK1 primary: inactive

Results for C[C@H](Cc1ccc(O)c(O)c1)[C@@H](C)Cc1ccc(O)c(O)c1 ?
ULK1 primary: 77.7

Results for c1cc(Nc2cc(Nc3ccc4c(c3)OCO4)ncn2)ncn1 ?
ASK1 primary: inactive; ULK1 primary: 60

What do the screens show for `COc1ccc(CCNc2nc(-c3ccccc3)nc3nc[nH]c23)cc1`?
ASK1 primary: inactive; ULK1 primary: inactive

Results for CNC(=O)c1ccccc1Nc1cc(Nc2ccc(C(=O)NC[C@H](O)C(=O)N(C)C)cc2OC)ncc1C(F)(F)F ?
ASK1 primary: inactive; ULK1 primary: 89

How did O=C(c1ccncc1)N1CCC(Oc2ccc(Br)cc2)CC1 do in these assays?
ASK1 primary: inactive; ULK1 primary: inactive

How did COc1ccc(-c2nc(C)cc(Nc3ccccc3)n2)cn1 do in these assays?
ASK1 primary: inactive; ULK1 primary: inactive

What do the screens show for `CCCNc1nc(Nc2cccc(N(C)C)c2)nc2cc(OC)c(OC)cc12`?
ASK1 primary: inactive; ULK1 primary: inactive

How did COc1ccc(C(=O)N(CC#N)CC#N)c(OC)c1 do in these assays?
ULK1 primary: inactive

How did c1cn(-c2ccc(Nc3nccc(-c4cncc(N5CCOCC5)c4)n3)cc2)cn1 do in these assays?
ASK1 primary: inactive; ULK1 primary: inactive

Results for COc1cc(Nc2nc(-c3ccc(N4CCOCC4)nc3)ncc2C)cc(OC)c1OC ?
ASK1 primary: inactive; ULK1 primary: 89

What do the screens show for `O=C(c1cc2nc(-c3ccco3)cc(C(F)(F)F)n2n1)N1CCCCC1`?
ULK1 primary: inactive

Results for CN(C)c1cccc(Nc2nccc(NCCc3ccc(O)cc3)n2)c1 ?
ASK1 primary: inactive; ULK1 primary: inactive

What do the screens show for `c1cc(Cn2cncn2)cc(Nc2nccc(-c3cncc(N4CCOCC4)c3)n2)c1`?
ASK1 primary: inactive; ULK1 primary: 55.4

What do the screens show for `COc1cccc(CNC(=O)Nc2ccc(-c3cnn(C)c3)cc2)c1`?
ASK1 primary: inactive; ULK1 primary: inactive

Results for CC(C)N(CCNc1ncnc2c1nc(Nc1ccccc1)n2C(C)C)C(C)C ?
ASK1 primary: inactive; ULK1 primary: inactive

Results for CCN1CCN(CCNC(=O)c2cccc(-n3ncc4cc(Nc5c(Cl)cccc5Cl)ccc43)c2)CC1 ?
ASK1 primary: inactive; ULK1 primary: inactive

How did CNC(=O)c1ccccc1Nc1cc(NC(=O)Cc2ccsc2)ncc1C(F)(F)F do in these assays?
ASK1 primary: inactive; ULK1 primary: 52.2

How did Nc1cccc(-c2ccc(C(=O)NCCc3ccc(O)cc3)s2)c1 do in these assays?
ASK1 primary: inactive; ULK1 primary: 43

What do the screens show for `O=C(NCc1nc2ccccc2[nH]1)c1ccc2nc(-c3ccc(N4CCOCC4)nc3)sc2c1`?
ASK1 primary: inactive; ULK1 primary: inactive

Results for O=C(CCl)Nc1ccc(CN2CCCC2)cc1 ?
ULK1 primary: 66

What do the screens show for `c1cc(-n2cnc3c(Nc4ccc5c(c4)OCO5)nc(NCc4ccc5c(c4)OCO5)nc32)cs1`?
ASK1 primary: inactive; ULK1 primary: inactive

What do the screens show for `CC(C)n1cnc2c(Nc3ccc(N4CCOCC4)cc3)nc(Nc3cccnc3)nc21`?
ASK1 primary: inactive; ULK1 primary: 49

Results for CNC(=O)c1ccccc1Nc1cc(NC(=O)Cc2ccc(F)cc2)ncc1C(F)(F)F ?
ASK1 primary: inactive; ULK1 primary: 57.1

Results for COc1cc2nc(Nc3nc4ccccc4n3C)nc(Nc3ccc4c(c3)OCO4)c2cc1OC ?
ASK1 primary: inactive; ULK1 primary: inactive

Results for CNC(=O)c1ccccc1Nc1cc(NC(=O)Cc2ccc(N)cc2)ncc1C(F)(F)F ?
ASK1 primary: inactive; ULK1 primary: 68.2

Results for CC(C)n1c(-c2ccccc2)nc2c(NCCO)ncnc21 ?
ASK1 primary: inactive; ULK1 primary: inactive

How did O=C(O)c1ccc2c(c1)CC(c1nc3ccc(-c4cn[nH]c4)cc3c(=O)[nH]1)CO2 (stereo not drawn) do in these assays?
ASK1 primary: inactive; ULK1 primary: inactive
